# Measured values from the supplement of paper PMC11732987, “Enantioselective OTUD7B fragment discovery through chemoproteomics screening and high-throughput optimisation” (Communications Chemistry, 2025).
# Unmarked numbers belong to inactive results.
# How the values were obtained:
# Experiment in all cases: log2 ratio of Biotin-Ahx-Ub-VS probe labelling (fragment/DMSO); higher = less target engagement (more negative = stronger competition), active = hit call of the paper (q ≤ 0.05, log2 ratio ≤ -1)
# Details in all cases: compound concentration: 200 uM; treatment time: 3 h
# ALG13 = target: T1, ALG13 (UniProt Q9NP73)
# T1 sequence (whole entry): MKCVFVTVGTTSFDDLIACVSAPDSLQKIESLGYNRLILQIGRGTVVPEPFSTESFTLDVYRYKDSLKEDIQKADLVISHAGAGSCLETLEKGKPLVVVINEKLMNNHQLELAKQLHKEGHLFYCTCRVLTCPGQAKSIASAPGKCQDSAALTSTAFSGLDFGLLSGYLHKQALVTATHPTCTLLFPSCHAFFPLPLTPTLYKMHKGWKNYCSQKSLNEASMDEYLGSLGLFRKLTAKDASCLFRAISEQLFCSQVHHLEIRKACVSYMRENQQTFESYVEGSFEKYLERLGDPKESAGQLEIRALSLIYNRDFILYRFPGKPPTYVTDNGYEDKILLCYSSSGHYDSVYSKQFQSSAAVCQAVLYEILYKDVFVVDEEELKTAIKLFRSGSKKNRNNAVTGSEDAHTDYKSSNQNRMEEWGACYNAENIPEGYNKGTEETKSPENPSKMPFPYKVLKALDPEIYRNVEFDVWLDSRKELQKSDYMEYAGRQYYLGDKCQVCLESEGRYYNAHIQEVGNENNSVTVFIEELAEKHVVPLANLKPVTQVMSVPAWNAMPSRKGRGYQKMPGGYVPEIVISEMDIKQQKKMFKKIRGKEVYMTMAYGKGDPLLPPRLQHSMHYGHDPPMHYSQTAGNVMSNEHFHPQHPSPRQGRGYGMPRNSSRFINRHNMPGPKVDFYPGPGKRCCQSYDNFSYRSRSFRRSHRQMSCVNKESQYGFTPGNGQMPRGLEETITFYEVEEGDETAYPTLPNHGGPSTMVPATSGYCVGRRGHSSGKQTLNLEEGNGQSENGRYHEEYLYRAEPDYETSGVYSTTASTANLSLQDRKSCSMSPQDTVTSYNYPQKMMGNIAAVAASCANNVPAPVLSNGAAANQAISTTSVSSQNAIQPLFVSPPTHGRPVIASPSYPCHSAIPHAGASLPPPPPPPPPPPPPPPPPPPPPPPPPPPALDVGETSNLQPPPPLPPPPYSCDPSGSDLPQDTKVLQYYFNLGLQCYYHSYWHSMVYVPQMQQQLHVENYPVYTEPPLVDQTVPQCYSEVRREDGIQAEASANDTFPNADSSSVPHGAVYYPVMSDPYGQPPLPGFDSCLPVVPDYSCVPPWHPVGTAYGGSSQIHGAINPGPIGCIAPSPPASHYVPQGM
# How it was run: (§1)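 Labelling with Biotin-Ahx-Ub-VS (0.5 µM final, 1 h) followed a 3 h triplicate treatment of HEK293T lysate (495 µg per sample, Tris/CHAPS/IGEPAL buffer with protease inhibitors) with fragment at 200 µM or vehicle. Labelled DUBs were NeutrAvidin-enriched, digested with LysC and trypsin, and run by diaPASEF LC-MS/MS. The values, average log2 fragment/vehicle ratios by unpaired t-test, come from global-median-normalised Spectronaut label-free quantities. Proteins with ≥2 unique peptides were used.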
# ATXN3 = ATXN3 (UniProt P54252)
# Sequence of ATXN3 (P54252 whole entry): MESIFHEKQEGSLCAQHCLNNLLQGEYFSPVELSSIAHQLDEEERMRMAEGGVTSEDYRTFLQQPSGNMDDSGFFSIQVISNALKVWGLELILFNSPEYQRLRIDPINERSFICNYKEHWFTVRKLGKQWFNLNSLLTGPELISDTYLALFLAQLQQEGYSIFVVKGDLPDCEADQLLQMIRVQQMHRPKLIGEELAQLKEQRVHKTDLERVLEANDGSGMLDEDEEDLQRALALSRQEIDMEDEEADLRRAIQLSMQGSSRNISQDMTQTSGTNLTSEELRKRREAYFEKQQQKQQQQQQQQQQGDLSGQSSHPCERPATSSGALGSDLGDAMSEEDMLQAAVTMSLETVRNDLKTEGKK
# How it was run: as §1
# BAP1 = target: T2, BAP1 (UniProt Q92560)
# T2 sequence (whole entry): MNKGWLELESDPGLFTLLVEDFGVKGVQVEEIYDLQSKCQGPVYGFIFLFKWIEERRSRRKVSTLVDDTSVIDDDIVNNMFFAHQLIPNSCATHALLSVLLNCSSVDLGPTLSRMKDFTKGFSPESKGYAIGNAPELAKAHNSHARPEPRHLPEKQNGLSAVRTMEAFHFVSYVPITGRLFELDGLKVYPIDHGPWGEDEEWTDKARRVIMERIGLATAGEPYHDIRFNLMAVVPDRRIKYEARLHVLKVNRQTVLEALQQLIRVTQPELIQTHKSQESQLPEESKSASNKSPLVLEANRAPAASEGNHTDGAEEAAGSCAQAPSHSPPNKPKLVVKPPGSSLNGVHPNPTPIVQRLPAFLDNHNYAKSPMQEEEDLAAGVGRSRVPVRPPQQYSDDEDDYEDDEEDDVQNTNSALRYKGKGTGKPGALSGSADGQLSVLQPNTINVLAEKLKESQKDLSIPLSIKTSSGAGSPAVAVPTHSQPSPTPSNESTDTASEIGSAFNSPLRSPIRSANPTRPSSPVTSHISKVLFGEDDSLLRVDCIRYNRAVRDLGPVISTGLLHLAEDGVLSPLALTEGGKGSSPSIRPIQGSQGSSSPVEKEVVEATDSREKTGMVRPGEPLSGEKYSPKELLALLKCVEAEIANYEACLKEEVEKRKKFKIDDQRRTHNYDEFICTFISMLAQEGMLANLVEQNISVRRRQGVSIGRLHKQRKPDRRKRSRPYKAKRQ
# How it was run: as §1
# EIF3F = EIF3F (UniProt O00303)
# Sequence of EIF3F (O00303 whole entry): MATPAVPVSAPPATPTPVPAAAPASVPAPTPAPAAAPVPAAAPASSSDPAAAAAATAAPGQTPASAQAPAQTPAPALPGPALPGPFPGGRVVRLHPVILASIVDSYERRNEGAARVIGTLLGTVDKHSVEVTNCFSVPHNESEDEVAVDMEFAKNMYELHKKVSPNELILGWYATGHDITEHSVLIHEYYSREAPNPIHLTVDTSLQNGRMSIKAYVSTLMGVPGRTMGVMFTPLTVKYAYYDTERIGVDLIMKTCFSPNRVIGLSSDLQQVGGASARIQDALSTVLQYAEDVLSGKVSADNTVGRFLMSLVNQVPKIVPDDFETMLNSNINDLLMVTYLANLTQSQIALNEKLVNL
# How it was run: as §1
# EIF3H = EIF3H (UniProt O15372)
# Sequence of EIF3H (O15372 whole entry): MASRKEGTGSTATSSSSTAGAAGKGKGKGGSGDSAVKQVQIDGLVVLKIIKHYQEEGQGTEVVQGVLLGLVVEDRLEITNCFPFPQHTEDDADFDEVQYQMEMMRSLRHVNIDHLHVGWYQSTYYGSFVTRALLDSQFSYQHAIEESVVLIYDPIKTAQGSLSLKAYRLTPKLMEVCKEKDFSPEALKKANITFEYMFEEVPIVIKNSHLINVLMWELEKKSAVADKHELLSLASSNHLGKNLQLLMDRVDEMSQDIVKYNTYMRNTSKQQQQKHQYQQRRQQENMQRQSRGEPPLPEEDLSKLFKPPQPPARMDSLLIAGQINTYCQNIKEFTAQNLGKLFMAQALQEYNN
# How it was run: as §1
# FAM105A = target: T3, FAM105A (UniProt Q9NUU6)
# T3 sequence (whole entry): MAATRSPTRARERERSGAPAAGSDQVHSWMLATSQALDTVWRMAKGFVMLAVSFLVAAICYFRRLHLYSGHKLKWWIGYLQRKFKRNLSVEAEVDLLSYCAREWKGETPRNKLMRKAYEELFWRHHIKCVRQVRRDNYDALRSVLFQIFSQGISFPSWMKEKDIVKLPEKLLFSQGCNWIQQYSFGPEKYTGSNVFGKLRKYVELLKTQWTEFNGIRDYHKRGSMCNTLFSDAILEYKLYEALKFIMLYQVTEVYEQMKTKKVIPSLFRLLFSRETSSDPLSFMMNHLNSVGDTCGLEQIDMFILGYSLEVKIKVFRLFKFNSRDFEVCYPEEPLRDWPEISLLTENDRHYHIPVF
# How it was run: as §1
# OTUB1 = OTUB1 (UniProt Q96FW1)
# Sequence of OTUB1 (Q96FW1 whole entry): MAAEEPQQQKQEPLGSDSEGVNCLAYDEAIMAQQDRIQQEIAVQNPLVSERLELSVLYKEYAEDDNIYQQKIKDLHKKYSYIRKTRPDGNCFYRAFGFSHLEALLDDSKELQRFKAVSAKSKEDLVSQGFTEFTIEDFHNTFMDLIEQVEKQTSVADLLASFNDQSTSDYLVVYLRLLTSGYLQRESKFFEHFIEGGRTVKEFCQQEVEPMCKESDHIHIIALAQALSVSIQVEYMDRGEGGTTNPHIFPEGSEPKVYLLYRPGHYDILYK
# How it was run: as §1
# OTUD4 = target: T4, OTUD4 (UniProt Q01804)
# T4 sequence (whole entry): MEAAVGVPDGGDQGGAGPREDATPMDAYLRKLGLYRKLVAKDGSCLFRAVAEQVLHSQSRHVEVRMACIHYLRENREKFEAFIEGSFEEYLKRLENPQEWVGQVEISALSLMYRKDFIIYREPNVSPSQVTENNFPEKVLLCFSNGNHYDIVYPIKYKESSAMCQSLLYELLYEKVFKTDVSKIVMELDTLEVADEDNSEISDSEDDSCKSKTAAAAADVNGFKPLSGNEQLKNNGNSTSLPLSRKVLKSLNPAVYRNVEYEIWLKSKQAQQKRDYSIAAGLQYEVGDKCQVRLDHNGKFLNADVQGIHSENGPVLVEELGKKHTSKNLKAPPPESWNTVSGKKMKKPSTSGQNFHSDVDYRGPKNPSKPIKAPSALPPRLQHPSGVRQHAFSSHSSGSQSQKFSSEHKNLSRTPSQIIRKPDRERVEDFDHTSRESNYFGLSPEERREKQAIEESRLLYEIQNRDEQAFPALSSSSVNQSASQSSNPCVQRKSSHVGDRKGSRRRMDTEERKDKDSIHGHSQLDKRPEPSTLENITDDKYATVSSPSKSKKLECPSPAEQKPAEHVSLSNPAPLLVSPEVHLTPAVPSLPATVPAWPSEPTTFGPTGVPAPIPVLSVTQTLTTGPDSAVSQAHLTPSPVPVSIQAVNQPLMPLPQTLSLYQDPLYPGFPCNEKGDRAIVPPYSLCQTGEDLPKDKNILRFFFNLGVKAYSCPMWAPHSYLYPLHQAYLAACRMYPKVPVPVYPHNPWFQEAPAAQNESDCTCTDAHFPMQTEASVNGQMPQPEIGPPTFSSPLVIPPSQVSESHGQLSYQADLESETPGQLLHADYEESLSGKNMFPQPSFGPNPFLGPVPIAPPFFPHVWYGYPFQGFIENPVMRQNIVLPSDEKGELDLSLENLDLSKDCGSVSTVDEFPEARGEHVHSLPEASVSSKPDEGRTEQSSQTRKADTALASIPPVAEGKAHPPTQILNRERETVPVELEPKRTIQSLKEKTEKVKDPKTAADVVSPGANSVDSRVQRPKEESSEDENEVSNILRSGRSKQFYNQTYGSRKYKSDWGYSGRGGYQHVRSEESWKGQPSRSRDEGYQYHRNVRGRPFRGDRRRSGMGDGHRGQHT
# How it was run: as §1
# OTUD5 = target: T5, OTUD5 (UniProt Q96G74)
# T5 sequence (whole entry): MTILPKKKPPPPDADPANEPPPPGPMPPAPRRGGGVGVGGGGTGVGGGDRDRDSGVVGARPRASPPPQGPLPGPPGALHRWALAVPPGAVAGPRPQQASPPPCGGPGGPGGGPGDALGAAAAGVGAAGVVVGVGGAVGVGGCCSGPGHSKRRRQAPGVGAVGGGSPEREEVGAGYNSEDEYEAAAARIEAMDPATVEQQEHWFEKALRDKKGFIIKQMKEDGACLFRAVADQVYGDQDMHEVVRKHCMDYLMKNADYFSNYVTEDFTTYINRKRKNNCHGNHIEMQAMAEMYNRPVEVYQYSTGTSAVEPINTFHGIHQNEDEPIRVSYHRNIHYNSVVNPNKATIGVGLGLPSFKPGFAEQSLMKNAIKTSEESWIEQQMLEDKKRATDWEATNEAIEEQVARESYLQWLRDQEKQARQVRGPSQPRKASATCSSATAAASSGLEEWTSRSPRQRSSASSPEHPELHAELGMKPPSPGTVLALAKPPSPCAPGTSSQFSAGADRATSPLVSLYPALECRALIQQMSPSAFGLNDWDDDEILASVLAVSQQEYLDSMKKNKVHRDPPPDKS
# How it was run: as §1
compound,measurement,setting,value
C/C(=C\CNC(=O)CCl)c1cnn(C)c1.Cl,log2 ratio of Biotin-Ahx-Ub-VS probe labelling,ALG13,0.0802
same,log2 ratio of Biotin-Ahx-Ub-VS probe labelling,ATXN3,-0.277
same,log2 ratio of Biotin-Ahx-Ub-VS probe labelling,BAP1,-1.56 (active)
same,log2 ratio of Biotin-Ahx-Ub-VS probe labelling,EIF3F,-0.217
same,log2 ratio of Biotin-Ahx-Ub-VS probe labelling,EIF3H,0.0454
same,log2 ratio of Biotin-Ahx-Ub-VS probe labelling,FAM105A,0.298
same,log2 ratio of Biotin-Ahx-Ub-VS probe labelling,OTUB1,-0.376
same,log2 ratio of Biotin-Ahx-Ub-VS probe labelling,OTUD4,0.00615
same,log2 ratio of Biotin-Ahx-Ub-VS probe labelling,OTUD5,-0.115
